Laboratory results as given in the supplement of paper PMC3334620.
Over roughly 33,000 sequences, “E-score (-0.5 to 0.5)” has its median near -0.035; the highest 2% begin near 0.34. The sample holds the highest values, similar sequences and a random draw of the others, so the mix is not that of the screen.

Biological target: T1, Mot3 (UniProt P54785)
T1 sequence: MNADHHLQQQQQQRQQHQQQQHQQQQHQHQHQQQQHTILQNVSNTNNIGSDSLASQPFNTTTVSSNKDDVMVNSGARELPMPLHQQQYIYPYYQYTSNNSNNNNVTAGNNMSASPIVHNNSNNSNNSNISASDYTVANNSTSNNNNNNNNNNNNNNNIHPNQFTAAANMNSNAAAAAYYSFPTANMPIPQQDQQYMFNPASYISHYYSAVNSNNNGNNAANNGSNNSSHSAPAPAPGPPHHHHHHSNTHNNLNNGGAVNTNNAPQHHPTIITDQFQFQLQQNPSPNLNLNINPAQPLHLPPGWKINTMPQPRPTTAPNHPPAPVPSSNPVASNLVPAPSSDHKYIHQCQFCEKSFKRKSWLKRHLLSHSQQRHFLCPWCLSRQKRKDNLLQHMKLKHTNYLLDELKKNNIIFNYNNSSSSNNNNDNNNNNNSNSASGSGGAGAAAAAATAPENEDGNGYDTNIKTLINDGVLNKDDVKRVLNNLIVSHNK
Assay: PBM E-score (8-mer binding enrichment) (E-score (-0.5 to 0.5)); higher = stronger / more preferred TF binding
Conditions: protein concentration: 200 nM; construct: GST-full length
Protocol: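 Universal 'all 10-mer' protein binding microarrays (Agilent AMADID 015681) probed with GST-tagged S. cerevisiae TFs (full-length or DBD) made by in vitro transcription/translation (PURExpress), about 100-200 nM. Bound TF was detected with fluorescent anti-GST. Each ungapped 8-mer (which stands for itself and its reverse complement) is scored by the PBM enrichment score (E-score), a modified Wilcoxon-Mann-Whitney statistic from -0.5 to +0.5, computed with the Universal PBM Analysis Suite. Scale: above 0.35 generally sequence-specific binding.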

Sequence | PBM E-score
CGGCCTGC | -0.212
CGGGGAAC | -0.0973
AAATACAT | 0.344
ATGTAGAG | 0.252
CCGTTAAG | -0.0319
TGTTAAAA | 0.343
ACACCTGG | 0.104
CATGTTAA | 0.411
ACACGCGT | 0.36
GCCATGGA | -0.144
ATAACATA | 0.344
AGCACAAG | 0.0406
CCAACACG | 0.299
GTTTCCGA | 0.122
GGAGGAAC | 0.272
AAGATTGT | 0.126
ACGAACAT | 0.109
ATTTAACA | 0.354
GGTAGAGA | -0.198
AAAGCGTA | 0.0441
ACCTGGGA | -0.0112
ACGTGTAG | 0.389
AAGGTACT | 0.364
GTCAGGCA | 0.469
TGCAGCCA | -0.192

Sequence | PBM E-score
CGTGTATC | 0.262
CCCACTGC | -0.32
CCTGCATA | 0.126
CACGTGAA | 0.183
CATTGTGA | -0.0102
CTGCCTTA | 0.059
AGCTGAAC | -0.255
CTAACTCC | -0.141
ACAAAGCA | 0.168
AGACATGA | 0.198
CGGAACGC | -0.0837
ATACCTAC | 0.156
CAGTGTTA | 0.212
ACGTAGGA | 0.184
TAGCGGAA | -0.15
ATCGGACA | -0.0499
TCATGTCA | 0.283
CGTAGGCA | 0.487
ACACGCTG | 0.256
AAGCGCAG | -0.124
ATAACACG | 0.391
ATCCTTAA | 0.00499
ATACACTA | 0.124
ACTCAAAA | -0.0489
AATTTCCT | 0.364

Sequence | PBM E-score
CGGTACGA | -0.155
GAATTATA | 0.0628
GCATGTCA | 0.26
AGTCCCAT | -0.115
CACTCTAG | -0.145
CCGGTCAG | -0.335
TATACGCA | 0.272
GAGGCATC | 0.145
AAGATGTA | 0.194
CGATTAAG | 0.108
TACACCGA | 0.0164
GACTAATC | -0.182
CTCTTTAC | 0.177
AAACTGCA | -0.0533
CATGTACG | 0.239
AATAAGGA | 0.0872
ACAAATCT | 0.103
AAAGGGGG | -0.0401
AAAGGAAA | 0.442
AGTGCCAA | -0.0129
CCCCACGG | -0.224
CATGTAGC | 0.276
AAGGTAAC | 0.339
AGAAGGTC | -0.0584
GGGAAACA | -0.036

Sequence | PBM E-score
GATAGGCA | 0.473
ACTGGTGG | -0.246
ACATGATA | 0.35
GCGTGTCC | 0.0864
ATCAACGC | 0.194
TAACGCAA | 0.2
ATAGGTAA | 0.356
GTCCGGAC | 0.0843
CGGCAAAC | -0.217
AGAGGCAC | 0.465
AGCCAACG | 0.0732
GCTCCTAA | 0.118
ACACCTGT | 0.193
GGGGGCAC | -0.156
CCCAGCGC | -0.0444
GTGCCCAA | 0.392
GCTACTCA | -0.175
ATCCGGAG | -0.0342
CAGGAGGC | -0.0461
TCCAGGAA | 0.316
AGAAGAGA | -0.102
AAAGCCGG | -0.133
GGCAGGAC | -0.14
GACTTCCA | -0.126
AAGGGGAA | -0.0624

Sequence | PBM E-score
ATCCACGG | -0.0193
GTTACGCA | 0.207
AAAAGGAC | 0.171
AAACAGGC | 0.301
ATTGGCCG | -0.176
CGGAACAG | -0.216
ATAGCGAT | -0.11
GCAAGGCA | 0.469
TGTCGACA | 0.111
GGAAGTAC | -0.139
CGTCGTAA | 0.0759
TGTACACA | 0.34
GATGACGC | 0.0115
ACAGGCAT | 0.409
GAAAGGTA | 0.228
GAACCCTC | -0.176
AAACTTCC | -0.145
ATGTTAAT | 0.338
ATACATGC | 0.361
AGGTACTG | 0.258
GAGGGTGA | -0.208
GACTACCA | -0.0944
GAGGCAAC | 0.435
AAAGTGTG | 0.0664
TAAGGAAA | 0.424

Sequence | PBM E-score
GGCCGAGA | -0.209
GGGTACCC | -0.304
GAAATTTA | 0.165
CTTAGAAA | 0.11
CCTATGCC | -0.0577
ATTGTGTC | 0.139
GGCGTGTA | 0.383
CTGTACAC | 0.265
ACTACATA | 0.325
TAAAGGTA | 0.382
TATTCACA | 0.221
ATTATGTA | 0.339
TAATTAGA | 0.0891
ACCTGCTC | 0.166
AATTACCC | -0.0825
TAGTGTAA | 0.206
AGATAGCG | -0.0829
ATCCTAAA | -0.0533
CAGCACTA | -0.113
AGAATGGA | -0.0583
CACAGGCG | 0.277
GATGTAGA | 0.195
CCTGCAGC | 0.0434
AAAGGTAC | 0.42
GTCGTGGA | -0.26

Sequence | PBM E-score
AGCACCGA | -0.168
ACTTGCCT | 0.479
ACTGTGTG | 0.185
AAGGCAAA | 0.479
AGTACATG | 0.289
TCAGGCAA | 0.483
GGAGGCCC | -0.266
TTGTTAAA | 0.256
GTAGGTAA | 0.346
CTTAAGCA | 0.104
CGGAGGTA | -0.0405
CGTAGGAA | 0.351
GGATTTAC | 0.174
ATGGCCAT | -0.171
ATAAGTTA | 0.213
GACATGTC | 0.191
ATCTACAC | 0.375
AGTCAGTG | -0.157
GCGTGTAA | 0.431
AGATGTTG | -0.102
CGCTCATA | -0.225
ACATGTTG | 0.368
GCATTAGA | -0.0607
